Assay results taken from PubChem BioAssay (NCATS).
Records with an inconclusive call do not appear. A call without a number means that no potency is given here. The source made the active and inactive calls. Unless noted, calls come from the whole dose curve.

Columns and labels:
[1] = qHTS for Inhibitors of the Functional Ribonucleoprotein Complex (vRNP) of Lassa (LASV) Arenavirus: LASV Primary Screen - GLuc reporter signal (AID 1347082; calls by dose curve; tested in HEK293 reporter line; note: nearly all actives have a fitted effect of over 60% in size; note: potency is the fitted concentration of half-maximal effect)
[2] = qHTS for Inhibitors of the Functional Ribonucleoprotein Complex (vRNP) of Lassa (LASV) Arenavirus: Viability assay - alamar blue signal for LASV Primary Screen (AID 1347083; calls by dose curve; tested in HEK293 reporter line; note: nearly all actives have a fitted effect of over 80% in size; note: potency is the fitted concentration of half-maximal effect)
[3] = biological target: Nucleoprotein (Lymphocytic choriomeningitis virus (strain Armstrong)) (UniProt P09992); assay: qHTS for Inhibitors of the Functional Ribonucleoprotein Complex (vRNP) of Lymphocytic Choriomeningitis Arenaviruses (LCMV): LCMV Primary Screen - GLuc reporter signal (AID 1347086); note: series mostly up to about 57 µM; nearly all actives have a fitted effect of over 70% in size
Chain of Nucleoprotein (Lymphocytic choriomeningitis virus (strain Armstrong)) (P09992 whole entry, looked up): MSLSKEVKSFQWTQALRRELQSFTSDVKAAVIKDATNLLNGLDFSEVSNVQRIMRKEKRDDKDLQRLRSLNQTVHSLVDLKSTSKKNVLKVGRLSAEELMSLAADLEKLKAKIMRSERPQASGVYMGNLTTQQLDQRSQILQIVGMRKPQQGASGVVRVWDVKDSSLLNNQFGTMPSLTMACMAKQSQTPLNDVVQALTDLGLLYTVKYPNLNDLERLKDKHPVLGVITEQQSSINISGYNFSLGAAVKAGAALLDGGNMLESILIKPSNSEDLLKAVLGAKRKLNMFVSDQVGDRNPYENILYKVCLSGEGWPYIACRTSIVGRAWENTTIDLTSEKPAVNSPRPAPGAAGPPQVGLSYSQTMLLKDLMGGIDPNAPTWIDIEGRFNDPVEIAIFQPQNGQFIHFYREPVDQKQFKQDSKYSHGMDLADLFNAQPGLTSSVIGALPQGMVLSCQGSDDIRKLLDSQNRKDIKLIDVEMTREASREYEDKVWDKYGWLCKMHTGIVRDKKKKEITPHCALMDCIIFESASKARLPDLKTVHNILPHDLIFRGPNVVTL

[4] = qHTS for Inhibitors of the Functional Ribonucleoprotein Complex (vRNP) of Lymphocytic Choriomeningitis Arenaviruses (LCMV): Viability assay - alamar blue signal for LCMV Primary Screen (AID 1347085; calls by dose curve; tested in HEK293 reporter line; note: nearly all actives have a fitted effect of over 80% in size; note: potency is the fitted concentration of half-maximal effect)
[5] = qHTS of pediatric cancer cell lines to identify multiple opportunities for drug repurposing: Primary screen for TC32 cells (AID 1347089; active = well fitted cell-killing curve with a large enough effect; note: nearly all actives have a fitted effect of over 60% in size)
In short: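 A viability screen of TC32 cells was run over 48 h, with primary MIPE doses spanning 0.78 nM–46 µM and NPC doses 0.59 nM–46 µM. ATP luminescence (CellTiter-Glo) served as the read-out.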

Structure (SMILES) | Potency [1] | Potency [2] | Potency [3] | Potency [4] | Potency [5]
CC(C)(C)NC(=O)[C@H]1CC[C@H]2[C@@H]3CC[C@H]4NC(=O)C=C[C@]4(C)[C@H]3CC[C@]12C | inactive | inactive | inactive | – | –
Nc1ncn([C@@H]2O[C@H](CO)[C@@H](O)[C@H]2O)c(=O)n1 | inactive | – | – | inactive | –
CCC[C@H](N[C@@H](C)C(=O)N1[C@H](C(=O)O)C[C@@H]2CCCC[C@@H]21)C(=O)OCC | inactive | inactive | inactive | inactive | –
CN1C[C@H]2c3ccccc3Oc3ccc(Cl)cc3[C@@H]2C1 | inactive | inactive | inactive | – | –
COC1=CC(=O)C[C@@H](C)[C@]12Oc1c(Cl)c(OC)cc(OC)c1C2=O | inactive | – | – | inactive | –
O=C1NC(c2ccccc2)(c2ccccc2)C(=O)N1COP(=O)(O)O | inactive | inactive | inactive | inactive | –
CNS(=O)(=O)Cc1ccc2[nH]cc(CCN(C)C)c2c1 | inactive | inactive | inactive | – | –
O=C(c1ccc(OCCN2CCCCC2)cc1)c1c(-c2ccc(O)cc2)sc2cc(O)ccc12 | inactive | – | – | inactive | –
C#Cc1cccc(Nc2ncnc3cc(OCCOC)c(OCCOC)cc23)c1 | inactive | 7.69 µM (active) | inactive | – | –
COc1nc(N)nc2c1ncn2[C@@H]1O[C@H](CO)[C@@H](O)[C@@H]1O | inactive | inactive | inactive | inactive | –
Cc1c(OCC(F)(F)F)ccnc1CS(=O)c1nc2ccccc2[nH]1 (stereo unspecified) | inactive | inactive | inactive | inactive | –
Cc1nc2n(c(=O)c1CCN1CCC(c3noc4cc(F)ccc34)CC1)CCC[C@H]2O | inactive | inactive | inactive | inactive | –
CCCc1nc2c(C)cc(-c3nc4ccccc4n3C)cc2n1Cc1ccc(-c2ccccc2C(=O)O)cc1 | inactive | inactive | inactive | inactive | –
O=C(NCCN1CCOCC1)c1ccc(Cl)cc1 | inactive | inactive | inactive | inactive | –
CN(CCOc1ccc(NS(C)(=O)=O)cc1)CCc1ccc(NS(C)(=O)=O)cc1 | inactive | inactive | inactive | – | –
Cc1ccccc1N1C(=O)c2cc(S(N)(=O)=O)c(Cl)cc2NC1C (stereo unspecified) | inactive | inactive | inactive | inactive | –
C=C1CC[C@@]2(O)[C@H]3Cc4ccc(O)c5c4[C@@]2(CCN3CC2CC2)[C@H]1O5 | inactive | inactive | inactive | inactive | inactive
CCOc1ccc2ccccc2c1C(=O)N[C@@H]1C(=O)N2[C@@H]1SC(C)(C)[C@@H]2C(=O)O | inactive | inactive | inactive | inactive | –
CN1CCC[C@@H]1CCO[C@](C)(c1ccccc1)c1ccc(Cl)cc1 | inactive | – | – | inactive | –
Cn1cnc([N+](=O)[O-])c1Sc1ncnc2nc[nH]c12 | inactive | 50.1 µM (active) | inactive | – | –
CC(C)(C(=O)O)c1ccc(C(O)CCCN2CCC(C(O)(c3ccccc3)c3ccccc3)CC2)cc1 (stereo unspecified) | inactive | inactive | inactive | inactive | –
CNC(=O)c1cc(Oc2ccc(NC(=O)Nc3ccc(Cl)c(C(F)(F)F)c3)cc2)ccn1 | 38.5 µM (active) | – | – | 17.2 µM (active) | –
O=C(c1ccccc1)c1ccc2n1CCC2C(=O)O (stereo unspecified) | inactive | – | inactive | inactive | –
